Bioassay records deposited in PubChem by several laboratories.
A selection: hits, their analogues and other compounds. The true share with any hit is near 2.1%.
Calpain2 inh: inhibitors of pig calpain II, primary screen, biochemical, fluorogenic peptide substrate, 1536-well; purified calpain II, 30 min; inhibition, % at 16 µM; actives 0.37% (n = 220,000);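 active = inhibition above about 50%, limit read from the data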
HSV replic up: enhancers of HSV replication in host cells, fold increase, host cell viability | HSV replication augmentation in cells | maximum fold increase | actives 0.005% (n = 220,000); in the data active = maximum fold increase above about 1.5; inconclusive = no clear call, values can overlap the other calls; tested in PC3 cells
ROMK primary: ROMK potassium channel modulators, primary screen, cell-based, thallium flux, MLSMR library; B-score at 10 µM; actives 2% (n = 130,000); ATP-sensitive inward rectifier potassium channel 1 (Homo sapiens), P48048; Tet-inducible ROMK, thallium flux fluorescence; actives lie on both sides;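 active = signal ratio slope over the read window, or its plate-corrected B-score, at least 3 SD from the plate mean, either direction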;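 also: B-score of the F/F0 ratio slope over 7 to 12 s after thallium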
Target sequence (P48048 whole entry, looked up): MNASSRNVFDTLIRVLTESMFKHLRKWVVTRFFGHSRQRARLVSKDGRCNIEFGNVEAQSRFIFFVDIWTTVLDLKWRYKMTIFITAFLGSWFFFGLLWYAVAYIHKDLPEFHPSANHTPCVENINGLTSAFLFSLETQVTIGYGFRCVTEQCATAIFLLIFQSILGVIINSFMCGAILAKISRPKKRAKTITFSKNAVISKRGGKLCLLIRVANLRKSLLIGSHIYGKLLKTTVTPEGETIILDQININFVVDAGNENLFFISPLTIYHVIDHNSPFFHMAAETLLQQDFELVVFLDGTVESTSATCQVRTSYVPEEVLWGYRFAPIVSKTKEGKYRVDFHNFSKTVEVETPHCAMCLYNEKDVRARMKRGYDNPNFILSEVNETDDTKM
HMGR II inh: inhibitors of E. faecalis class II HMGR, primary screen, biochemical, Enterococcus faecalis | HMG-CoA reductase (Enterococcus faecalis, mvaE) | purified E. faecalis HMGR, NADPH absorbance 340 nm kinetic | inhibition, % at 10 µM | actives 0.41% (n = 190,000) | AID 1066, 2008;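 active = inhibition above a set limit, the median over all tested compounds plus 3 SD, cut at about 9.5% in these data; inconclusive = no clear call, values can overlap the other calls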;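 also: enzyme runs in reverse so mevalonate oxidation gives rising NADPH absorbance; 0% = complete reaction with DMSO and 100% = background rate lacking mevalonate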
Arbovirus anti: antivirals against arbovirus infection, primary screen, cell-based, full library, 10K replicate subset; arbovirus infection cell-based antiviral screen; inhibition, % at 10 µM; actives 0.37% (n = 200,000); in the data active = inhibition above about 30%
ROMK retest: ROMK channel modulator hit retest, confirmation, cell-based, thallium flux, duplicate, resupplied hits | shares compounds with ROMK primary | fluorescence ratio; stronger effect = lower value | normalized thallium flux (F/F0 slope) at 10 µM | actives 54% (n = 3,000);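 active = Flux at 10 µM at least 3 SD below or above vehicle control mean in one or both replicates; inconclusive = no clear call, values can overlap the other calls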
Numbers without * were called inactive.

Screening CCN1C(=O)/C(=C/C=C2/CCCN2C)OC1=S returned Calpain2 inh -35, HSV replic up inconclusive, ROMK primary -4.9*, HMGR II inh -6, Arbovirus anti 6 and ROMK retest 0.064*.
Cc1cc(C)n(C(=O)/C(C#N)=N/Nc2cc(Cl)cc(Cl)c2)n1 was read as Calpain2 inh 38, HSV replic up inactive, ROMK primary -1.5, HMGR II inh 1 and Arbovirus anti -30.
Screening CCc1[nH]nc2c1C(c1ccsc1)C(C#N)=C(N)O2 (configuration not stated) returned Calpain2 inh -19, HSV replic up inactive, ROMK primary -4.3*, HMGR II inh -4, Arbovirus anti -4 and ROMK retest 0.063*.
For O=C(O)c1nn(CC(=O)N2CCN(S(=O)(=O)c3ccc(Cl)cc3)CC2)c(=O)c2ccccc12 the results were Calpain2 inh 17, HSV replic up inactive and ROMK primary 0.13.
`CCCN(CCC)C(=O)CC(c1ccc(F)cc1)c1ccco1` (configuration not stated) gave Calpain2 inh -82, HSV replic up inactive, ROMK primary -1.3, HMGR II inh -3 and Arbovirus anti 2.
`Cc1ccc(OCC(O)Cn2c(=N)n(Cc3ccccc3)c3ccccc32)cc1` (configuration not stated) gave Calpain2 inh -6, HSV replic up inactive, ROMK primary -4.6*, HMGR II inh -5, Arbovirus anti -33 and ROMK retest 0.052*.
N#CCc1c(C#N)c(N)nc(N2CCN(Cc3ccc4c(c3)OCO4)CC2)c1C#N was read as Calpain2 inh -220, ROMK primary -5.6*, HMGR II inh -4, Arbovirus anti -8 and ROMK retest 0.048*.
For COc1ccccc1/C=N/NC(=O)CC(=O)Nc1ccc(Cl)c(Cl)c1 the results were Calpain2 inh -16, HSV replic up inactive, ROMK primary -3.8*, HMGR II inh -7, Arbovirus anti -2 and ROMK retest 0.087.
Screening Cn1cccc1/C=C1\SC(=S)N(NC(=O)c2ccccc2)C1=O returned Calpain2 inh 20, HSV replic up inactive, ROMK primary -2.7*, HMGR II inh 0, Arbovirus anti -18 and ROMK retest 0.06*.
Screening C/C(=N\Nc1nc(-c2ccccn2)nc2ccccc12)c1ccc(F)cc1 returned Calpain2 inh 20 and HSV replic up inactive.
`COc1ccccc1C(=O)NC1CCCCCCC1` gave Calpain2 inh -10, HSV replic up inactive, ROMK primary -1.3, HMGR II inh 1 and Arbovirus anti -12.
For O=C(CN1CCN(C(c2ccccc2)c2ccccc2)CC1)N1CCN(c2ccccc2)CC1 the results were Calpain2 inh 0, HSV replic up inactive, ROMK primary -3.7* and ROMK retest 0.063*.
Screening Nc1ncncc1-c1ccc2ccccc2c1 returned Calpain2 inh 10 and HSV replic up inactive.
`Cc1ccc(NNc2c(C)nc3ccccc3nc2=O)cc1` gave Calpain2 inh -20, HSV replic up inactive, ROMK primary 2.7*, HMGR II inh -1, Arbovirus anti -6 and ROMK retest 0.11*.
CCCCc1ccc(N/C(N)=N/c2nc(C)cc(C)n2)cc1 was read as Calpain2 inh 8, HSV replic up inactive and ROMK retest 0.057*.
Screening Cc1ccc2nc(-c3cccnc3)cc(C(=O)N3CCN(c4ccc([N+](=O)[O-])cc4)CC3)c2c1 returned Calpain2 inh -130, HSV replic up inactive, ROMK primary 0.42, HMGR II inh -2 and Arbovirus anti -15.
Screening COc1ccc(C(=O)N(C)c2c(C)n(C)n(-c3ccccc3)c2=O)cc1OC returned Calpain2 inh 70*, HSV replic up inactive, ROMK primary 0.14, HMGR II inh -8 and Arbovirus anti 11.
`COc1ccc(NC(=O)Nc2c(SC)nsc2SC)cc1` gave Calpain2 inh 39, HSV replic up inactive, ROMK primary 0.66, HMGR II inh -3 and Arbovirus anti 13.
For CN(Cc1cccnc1)C(=O)CNC(=O)c1ccc(Cl)cc1Cl the results were Calpain2 inh -16, HSV replic up inactive, ROMK primary 1.8, HMGR II inh -5 and Arbovirus anti 2.
`O=C(c1ccco1)c1coc2c1cc(O)c1ccccc12` gave Calpain2 inh 5, HSV replic up inactive, ROMK primary 0.2, HMGR II inh -2 and Arbovirus anti -14.
`N#C/C(=C\c1cccnc1)C(=O)Nc1ccccc1` gave Calpain2 inh -5, HSV replic up inactive, ROMK primary -4.2*, HMGR II inh -4, Arbovirus anti -1 and ROMK retest 0.053*.
For Cc1ccc(S(=O)(=O)N(C)c2c(C)ccc(S(=O)(=O)NC(C)(C)C)c2C)cc1 the results were Calpain2 inh 2, HSV replic up inactive, HMGR II inh 5 and Arbovirus anti 6.
Screening CCCCn1c(Oc2ccc(C(=O)OC)cc2)nc2c1c(=O)n(C)c(=O)n2C returned Calpain2 inh 27, HSV replic up inactive, ROMK primary -3.7*, HMGR II inh -8, Arbovirus anti 23 and ROMK retest 0.06*.
`CC(OC(=O)CCCSc1nc2ccccc2s1)C(=O)NC(N)=O` (configuration not stated) gave Calpain2 inh 36, HSV replic up inactive, ROMK primary 0.51, HMGR II inh 3 and Arbovirus anti -2.
COc1ccc(C(=O)N/C(=C\c2ccco2)C(=O)NC2CCS(=O)(=O)C2)cc1 (configuration not stated) was read as Calpain2 inh 2, HSV replic up inactive, ROMK primary 0.0082, HMGR II inh -4 and Arbovirus anti -1.
`Nc1nc(NCc2ccco2)nc(N2CCCCCC2)c1[N+](=O)[O-]` gave Calpain2 inh 13, HSV replic up inactive, HMGR II inh 0, Arbovirus anti 10 and ROMK retest 0.062*.
For CC(NC(=O)c1cccs1)c1ccc2c(c1)OCO2 (configuration not stated) the results were Calpain2 inh -7, HSV replic up inactive, HMGR II inh -4 and Arbovirus anti -3.
Screening COc1ccc(-c2csc(-c3ccc(C(=O)O)cc3)n2)cc1 returned Calpain2 inh -149, HSV replic up inactive, ROMK primary -0.09, HMGR II inh -1 and Arbovirus anti 2.
Screening CCOC(=O)c1ccc(N2C(=O)C(C)=C(C)C2=O)cc1 returned Calpain2 inh -23, HSV replic up inactive, HMGR II inh 1 and Arbovirus anti -10.
